According to PubChem BioAssay AID2279 (Southern Research Specialized Biocontainment Screening …, 2010):
Entries with a potency or affinity are not part of this list. The source made the active and inactive calls. The rule behind the calls is not given here.

test: HIV-1 Env-mediated cell fusion inhibitors, dose response, CCR5-tropic Env (AID 2279); settings: CCR5-tropic HIV-1 Env, reporter read-out; series mostly up to 50 µM

outcome, inactive:
O=[N+]([O-])c1cc(Cl)cc(/C=N/NC(=S)Nc2ccc(S(=O)(=O)N3CCOCC3)cc2)c1O
O=C(NN1C(=O)/C(=C/c2ccc(O)c([N+](=O)[O-])c2)SC1=S)c1ccccc1Cl
O=C(COc1ccc2ccccc2c1)Nc1cccc(C(=O)Nc2ccccc2C(=O)O)c1
COc1cc(/C=N/NC(=O)C(Cc2c[nH]c3ccccc23)NC(=O)OCc2ccccc2)cc([N+](=O)[O-])c1O (stereo not given)
O=C(O)CSc1nc(-c2ccc(Cl)cc2)nc2c1oc1ccccc12
CSc1ccc(C(c2c(C(=O)O)[nH]c3ccccc23)c2c(C(=O)O)[nH]c3ccccc23)cc1
CC(c1ccccc1)N1C(=O)c2ccc(C(=O)Nc3ccccc3C(=O)O)cc2C1=O (stereo not given)
O=C(O)C1Nc2ccc(Br)cc2C2C=CCC12 (stereo not given)
CCOc1cc(/C=C2/C(=N)N3C(=NC2=O)SN=C3S(=O)(=O)C(C)C)ccc1OC(=O)c1ccco1
Cc1cc(N2C(=O)C(O)=C(C(=O)c3ccc(C)o3)C2c2cccc(Oc3ccccc3)c2)no1 (stereo not given)
COc1cccc(-c2coc3c(C)c4oc(=O)c(CCC(=O)O)c(C)c4cc23)c1
O=C(O)c1cc(N2N=C(C(F)(F)F)/C(=C/C=C/c3ccco3)C2=O)ccc1Cl
O=C(O)c1cc(-c2ccc(/C=N/Nc3ccc(Cl)cc3)o2)ccc1Cl
Cc1cc(Cl)ccc1OC(C)C(=O)Nc1ccc(C(=O)Nc2ccccc2C(=O)O)cc1 (stereo not given)
O=C(O)c1ccc(-c2ccc(/C=C3\NC(=O)N(Cc4ccc(Cl)cc4)C3=O)o2)cc1Cl
